# According to article PMC7862700, “An all-to-all approach to the identification of sequence-specific readers for epigenetic DNA modifications on cytosine”:
# Legend:
# Test in all cases: DAPPL (digital affinity profiling via proximity ligation, sequencing); 10 mM Tris-HCl pH 7.5, 50 mM NaCl, 1 mM DTT, 4% glycerol, room temperature, 30 min; GST-TFs on glutathione beads, 16-mer random dsDNA library, 0.1% formaldehyde crosslink after washing; high values mean tight binding
# FEV = biological target: T1, FEV (Homo sapiens, UniProt Q99581 1-238); details: protein: recombinant; tags: N-terminal GST; dsDNA, one strand shown
# T1 sequence: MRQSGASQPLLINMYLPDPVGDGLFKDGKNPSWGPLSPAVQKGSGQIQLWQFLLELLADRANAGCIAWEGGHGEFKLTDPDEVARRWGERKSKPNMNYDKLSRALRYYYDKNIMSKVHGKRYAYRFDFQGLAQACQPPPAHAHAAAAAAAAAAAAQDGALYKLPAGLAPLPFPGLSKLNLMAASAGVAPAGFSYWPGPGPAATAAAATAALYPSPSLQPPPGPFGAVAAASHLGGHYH
# In short: (§1)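 Human transcription factors carrying a GST fusion were produced in yeast, bound to glutathione beads, tagged with DNA barcodes and pooled together with a tag-only sample. Each pool was held with 200 nmole of a random double-stranded 16-mer DNA library in Tris/NaCl/DTT/glycerol buffer for 30 min at room temperature, then washed, crosslinked in 0.1% formaldehyde, proximity-ligated with BsaI/T4 ligase (1 h, 37 °C), PCR-amplified and sequenced on an Illumina NextSeq500. Binding signal is the read frequency of each hexamer for a given factor divided by its frequency in the tag-only sample.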
# ETV5 = ETV5 (Homo sapiens, UniProt P41161 1-510); details: protein: recombinant; tags: N-terminal GST; dsDNA, one strand shown
# Sequence of ETV5 (P41161 whole entry): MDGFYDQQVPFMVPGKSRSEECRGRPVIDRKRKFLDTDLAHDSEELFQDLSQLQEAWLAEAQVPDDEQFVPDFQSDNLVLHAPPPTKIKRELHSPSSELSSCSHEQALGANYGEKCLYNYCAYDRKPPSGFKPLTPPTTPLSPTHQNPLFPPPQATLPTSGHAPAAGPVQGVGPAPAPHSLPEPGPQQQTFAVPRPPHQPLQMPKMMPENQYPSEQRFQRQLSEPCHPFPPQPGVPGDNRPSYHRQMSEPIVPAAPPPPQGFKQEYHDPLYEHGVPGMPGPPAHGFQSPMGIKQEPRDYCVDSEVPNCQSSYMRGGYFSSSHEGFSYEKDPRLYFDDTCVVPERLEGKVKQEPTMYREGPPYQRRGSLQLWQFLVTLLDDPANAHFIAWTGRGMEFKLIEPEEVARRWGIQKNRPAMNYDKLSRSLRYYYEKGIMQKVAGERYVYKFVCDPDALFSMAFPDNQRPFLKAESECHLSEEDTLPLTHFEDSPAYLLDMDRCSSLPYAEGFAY
# In short: as §1
# HSF1 = HSF1 (Homo sapiens, UniProt Q00613 1-529); details: protein: recombinant; tags: N-terminal GST; chain copies: 3; dsDNA, one strand shown
# Sequence of HSF1 (Q00613 whole entry): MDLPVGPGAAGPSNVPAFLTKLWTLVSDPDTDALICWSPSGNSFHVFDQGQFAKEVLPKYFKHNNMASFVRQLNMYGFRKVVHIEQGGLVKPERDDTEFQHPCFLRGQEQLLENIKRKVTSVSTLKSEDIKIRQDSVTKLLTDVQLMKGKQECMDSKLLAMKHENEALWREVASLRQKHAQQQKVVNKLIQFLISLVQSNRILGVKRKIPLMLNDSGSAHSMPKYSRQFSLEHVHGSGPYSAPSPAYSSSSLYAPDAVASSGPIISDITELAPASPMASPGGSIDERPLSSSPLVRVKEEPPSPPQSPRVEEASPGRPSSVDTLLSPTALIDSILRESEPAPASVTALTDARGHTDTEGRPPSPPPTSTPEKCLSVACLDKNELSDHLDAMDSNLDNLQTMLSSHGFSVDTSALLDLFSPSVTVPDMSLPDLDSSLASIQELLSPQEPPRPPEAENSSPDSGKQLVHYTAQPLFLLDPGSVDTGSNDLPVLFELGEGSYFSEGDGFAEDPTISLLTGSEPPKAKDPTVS
# In short: as §1
# SPIC = biological target: T2, SPIC (Homo sapiens, UniProt Q8N5J4 1-248); details: protein: recombinant; tags: N-terminal GST; dsDNA, one strand shown
# T2 sequence: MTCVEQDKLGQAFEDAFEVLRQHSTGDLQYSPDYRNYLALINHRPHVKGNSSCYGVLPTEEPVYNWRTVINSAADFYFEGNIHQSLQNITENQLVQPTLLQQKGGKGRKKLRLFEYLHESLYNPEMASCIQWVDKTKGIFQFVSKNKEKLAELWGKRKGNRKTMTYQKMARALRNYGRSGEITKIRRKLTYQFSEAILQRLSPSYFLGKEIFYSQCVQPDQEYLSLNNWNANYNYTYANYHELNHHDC
# In short: as §1
# ELF4 = ELF4 (Homo sapiens, UniProt Q99607 1-663); details: protein: recombinant; tags: N-terminal GST; dsDNA, one strand shown
# Sequence of ELF4 (Q99607 whole entry): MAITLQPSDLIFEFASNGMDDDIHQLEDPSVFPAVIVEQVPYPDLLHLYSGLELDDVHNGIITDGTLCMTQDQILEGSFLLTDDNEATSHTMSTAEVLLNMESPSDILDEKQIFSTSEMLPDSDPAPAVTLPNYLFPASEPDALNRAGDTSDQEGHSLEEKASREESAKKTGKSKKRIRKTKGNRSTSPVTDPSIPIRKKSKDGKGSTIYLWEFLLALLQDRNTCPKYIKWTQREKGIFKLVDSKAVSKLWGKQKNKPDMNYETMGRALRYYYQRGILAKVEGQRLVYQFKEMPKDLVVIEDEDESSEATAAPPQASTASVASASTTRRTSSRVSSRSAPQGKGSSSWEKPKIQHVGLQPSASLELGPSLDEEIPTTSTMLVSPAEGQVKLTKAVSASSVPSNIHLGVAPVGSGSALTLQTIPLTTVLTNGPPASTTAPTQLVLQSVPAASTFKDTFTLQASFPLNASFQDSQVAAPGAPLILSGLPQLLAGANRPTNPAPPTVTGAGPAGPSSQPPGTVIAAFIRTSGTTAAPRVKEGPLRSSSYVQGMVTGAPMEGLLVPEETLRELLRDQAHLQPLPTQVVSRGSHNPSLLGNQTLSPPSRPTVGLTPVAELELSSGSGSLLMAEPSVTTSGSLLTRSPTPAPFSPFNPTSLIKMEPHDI
# In short: as §1
# ELK4 = biological target: T3, ELK4 (Homo sapiens, UniProt P28324-2 1-405); details: protein: recombinant; tags: N-terminal GST; dsDNA, one strand shown
# T3 sequence: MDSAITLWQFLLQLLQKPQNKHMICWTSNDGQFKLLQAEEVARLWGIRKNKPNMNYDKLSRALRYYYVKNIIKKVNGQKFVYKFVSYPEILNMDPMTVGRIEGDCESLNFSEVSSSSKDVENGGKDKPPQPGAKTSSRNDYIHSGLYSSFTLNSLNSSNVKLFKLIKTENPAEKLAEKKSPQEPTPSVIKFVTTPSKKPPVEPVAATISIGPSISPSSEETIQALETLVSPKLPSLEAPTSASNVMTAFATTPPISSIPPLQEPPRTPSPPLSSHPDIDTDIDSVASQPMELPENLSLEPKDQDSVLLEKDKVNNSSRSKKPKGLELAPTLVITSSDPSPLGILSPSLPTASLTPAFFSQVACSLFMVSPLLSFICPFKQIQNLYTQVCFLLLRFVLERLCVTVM
# In short: as §1
# ETV2 = biological target: T4, ETV2 (Homo sapiens, UniProt O00321 1-342); details: protein: recombinant; tags: N-terminal GST; dsDNA, one strand shown
# T4 sequence: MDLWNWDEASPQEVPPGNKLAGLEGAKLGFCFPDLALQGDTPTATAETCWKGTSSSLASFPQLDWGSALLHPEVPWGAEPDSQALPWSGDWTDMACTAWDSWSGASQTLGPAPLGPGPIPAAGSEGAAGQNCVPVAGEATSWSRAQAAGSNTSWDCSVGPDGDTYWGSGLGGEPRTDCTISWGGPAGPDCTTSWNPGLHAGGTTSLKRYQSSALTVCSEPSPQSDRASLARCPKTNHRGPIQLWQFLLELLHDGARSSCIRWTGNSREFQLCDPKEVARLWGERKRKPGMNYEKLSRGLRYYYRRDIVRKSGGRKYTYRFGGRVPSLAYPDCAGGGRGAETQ
# In short: as §1
# ELF3 = biological target: T5, ELF3 (Homo sapiens, UniProt P78545 1-371); details: protein: recombinant; tags: N-terminal GST; dsDNA, one strand shown
# T5 sequence: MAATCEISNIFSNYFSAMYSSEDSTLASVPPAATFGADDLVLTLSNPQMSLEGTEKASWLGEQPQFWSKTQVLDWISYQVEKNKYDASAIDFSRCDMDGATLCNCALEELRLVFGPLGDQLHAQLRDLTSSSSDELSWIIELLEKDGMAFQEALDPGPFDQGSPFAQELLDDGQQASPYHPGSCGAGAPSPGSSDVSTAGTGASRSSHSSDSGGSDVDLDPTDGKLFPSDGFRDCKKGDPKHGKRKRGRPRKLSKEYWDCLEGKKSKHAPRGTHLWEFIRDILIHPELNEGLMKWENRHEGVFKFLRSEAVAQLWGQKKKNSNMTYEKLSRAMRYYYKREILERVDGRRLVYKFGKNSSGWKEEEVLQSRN
# In short: as §1
# CRX = CRX (Homo sapiens, UniProt O43186 1-299); details: protein: recombinant; tags: N-terminal GST; dsDNA, one strand shown
# Sequence of CRX (O43186 whole entry): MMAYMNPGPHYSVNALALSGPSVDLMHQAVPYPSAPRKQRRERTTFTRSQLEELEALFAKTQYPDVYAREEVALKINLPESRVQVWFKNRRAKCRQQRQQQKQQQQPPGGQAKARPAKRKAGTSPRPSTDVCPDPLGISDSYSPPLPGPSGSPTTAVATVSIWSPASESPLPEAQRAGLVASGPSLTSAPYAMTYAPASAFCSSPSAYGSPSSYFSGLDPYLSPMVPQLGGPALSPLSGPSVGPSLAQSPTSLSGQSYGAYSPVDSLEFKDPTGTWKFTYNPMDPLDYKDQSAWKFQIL
# In short: as §1
# ETV1 = ETV1 (Homo sapiens, UniProt P50549 1-477); details: protein: recombinant; tags: N-terminal GST; dsDNA, one strand shown
# Sequence of ETV1 (P50549 whole entry): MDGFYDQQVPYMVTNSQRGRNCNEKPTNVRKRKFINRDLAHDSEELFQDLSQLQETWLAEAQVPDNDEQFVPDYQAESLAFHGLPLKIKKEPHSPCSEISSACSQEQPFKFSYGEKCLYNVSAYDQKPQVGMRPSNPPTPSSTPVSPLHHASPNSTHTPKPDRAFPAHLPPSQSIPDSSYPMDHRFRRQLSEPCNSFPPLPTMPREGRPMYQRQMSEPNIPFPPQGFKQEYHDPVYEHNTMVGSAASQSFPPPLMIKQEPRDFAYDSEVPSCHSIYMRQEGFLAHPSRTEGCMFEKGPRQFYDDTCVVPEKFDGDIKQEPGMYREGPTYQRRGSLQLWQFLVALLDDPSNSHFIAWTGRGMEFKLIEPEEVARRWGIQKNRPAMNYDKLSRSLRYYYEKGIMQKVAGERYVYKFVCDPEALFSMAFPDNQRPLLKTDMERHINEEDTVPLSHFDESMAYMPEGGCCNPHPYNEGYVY
# In short: as §1
# ERF = biological target: T6, ERF (Homo sapiens, UniProt P50548 1-548); details: protein: recombinant; tags: N-terminal GST; dsDNA, one strand shown
# T6 sequence: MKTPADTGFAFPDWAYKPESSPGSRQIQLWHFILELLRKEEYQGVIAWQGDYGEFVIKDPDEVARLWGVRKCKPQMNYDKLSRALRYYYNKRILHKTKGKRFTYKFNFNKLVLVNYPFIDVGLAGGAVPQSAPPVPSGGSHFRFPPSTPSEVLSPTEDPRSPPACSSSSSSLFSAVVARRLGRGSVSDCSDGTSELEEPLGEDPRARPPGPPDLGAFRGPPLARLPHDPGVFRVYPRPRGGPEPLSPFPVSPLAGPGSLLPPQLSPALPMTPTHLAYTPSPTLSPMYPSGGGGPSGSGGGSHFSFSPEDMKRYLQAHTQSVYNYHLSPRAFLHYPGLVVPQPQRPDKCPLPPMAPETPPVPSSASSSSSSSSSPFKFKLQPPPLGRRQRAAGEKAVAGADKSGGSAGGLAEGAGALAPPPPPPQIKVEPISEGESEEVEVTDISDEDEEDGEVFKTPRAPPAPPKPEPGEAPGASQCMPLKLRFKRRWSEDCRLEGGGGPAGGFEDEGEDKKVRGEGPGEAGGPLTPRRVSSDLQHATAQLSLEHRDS
# In short: as §1
# ETV3L = biological target: T7, ETV3L (Homo sapiens, UniProt Q6ZN32 1-361); details: protein: recombinant; tags: N-terminal GST; dsDNA, one strand shown
# T7 sequence: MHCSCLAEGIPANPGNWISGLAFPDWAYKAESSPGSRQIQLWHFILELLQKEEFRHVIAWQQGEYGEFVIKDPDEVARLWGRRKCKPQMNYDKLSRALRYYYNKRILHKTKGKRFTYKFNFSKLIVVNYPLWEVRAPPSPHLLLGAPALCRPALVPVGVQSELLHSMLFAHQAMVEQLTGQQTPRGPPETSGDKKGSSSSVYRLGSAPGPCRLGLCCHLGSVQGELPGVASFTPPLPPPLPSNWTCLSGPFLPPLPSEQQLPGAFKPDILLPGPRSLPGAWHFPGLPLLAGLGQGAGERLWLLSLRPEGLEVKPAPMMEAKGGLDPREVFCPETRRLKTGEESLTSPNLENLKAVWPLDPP
# In short: as §1
# ETS2 = biological target: T8, ETS2 (Homo sapiens, UniProt P15036 1-469); details: protein: recombinant; tags: N-terminal GST; dsDNA, one strand shown
# T8 sequence: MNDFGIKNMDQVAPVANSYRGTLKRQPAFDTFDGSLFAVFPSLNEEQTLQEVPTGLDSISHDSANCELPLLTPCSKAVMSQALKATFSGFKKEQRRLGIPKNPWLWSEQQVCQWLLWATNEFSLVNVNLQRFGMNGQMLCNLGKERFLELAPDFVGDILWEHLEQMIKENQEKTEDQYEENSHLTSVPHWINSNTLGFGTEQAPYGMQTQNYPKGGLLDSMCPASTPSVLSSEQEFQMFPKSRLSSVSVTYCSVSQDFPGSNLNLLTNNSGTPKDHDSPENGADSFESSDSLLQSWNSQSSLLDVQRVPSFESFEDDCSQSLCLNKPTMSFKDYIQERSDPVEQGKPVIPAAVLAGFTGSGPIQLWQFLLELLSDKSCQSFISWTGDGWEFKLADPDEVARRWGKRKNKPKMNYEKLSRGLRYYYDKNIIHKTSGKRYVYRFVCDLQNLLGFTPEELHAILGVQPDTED
# In short: as §1
# SPDEF = biological target: T9, SPDEF (Homo sapiens, UniProt O95238 1-335); details: protein: recombinant; tags: N-terminal GST; dsDNA, one strand shown
# T9 sequence: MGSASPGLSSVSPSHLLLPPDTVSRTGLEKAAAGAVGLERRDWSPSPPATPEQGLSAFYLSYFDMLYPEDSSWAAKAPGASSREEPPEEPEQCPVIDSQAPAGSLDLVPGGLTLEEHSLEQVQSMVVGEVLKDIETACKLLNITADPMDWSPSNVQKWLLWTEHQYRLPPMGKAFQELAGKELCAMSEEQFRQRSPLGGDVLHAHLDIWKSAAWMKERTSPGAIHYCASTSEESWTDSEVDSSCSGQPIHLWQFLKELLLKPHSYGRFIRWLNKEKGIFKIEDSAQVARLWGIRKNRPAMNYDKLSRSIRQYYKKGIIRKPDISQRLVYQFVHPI
# In short: as §1
# ETV7 = biological target: T10, ETV7 (Homo sapiens, UniProt Q9Y603 1-341); details: protein: recombinant; tags: N-terminal GST; dsDNA, one strand shown
# T10 sequence: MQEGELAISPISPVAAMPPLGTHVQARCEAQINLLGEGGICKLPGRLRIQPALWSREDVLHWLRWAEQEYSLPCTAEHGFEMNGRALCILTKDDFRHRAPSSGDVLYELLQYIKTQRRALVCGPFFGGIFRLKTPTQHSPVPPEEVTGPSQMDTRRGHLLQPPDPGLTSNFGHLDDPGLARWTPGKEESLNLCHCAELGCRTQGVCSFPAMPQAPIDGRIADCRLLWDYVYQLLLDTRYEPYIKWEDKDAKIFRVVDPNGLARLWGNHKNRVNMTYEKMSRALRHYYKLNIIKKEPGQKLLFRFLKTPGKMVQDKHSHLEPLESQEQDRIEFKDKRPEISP
# In short: as §1
# ELF5 = biological target: T11, ELF5 (Homo sapiens, UniProt Q9UKW6-2 1-255); details: protein: recombinant; tags: N-terminal GST; dsDNA, one strand shown
# T11 sequence: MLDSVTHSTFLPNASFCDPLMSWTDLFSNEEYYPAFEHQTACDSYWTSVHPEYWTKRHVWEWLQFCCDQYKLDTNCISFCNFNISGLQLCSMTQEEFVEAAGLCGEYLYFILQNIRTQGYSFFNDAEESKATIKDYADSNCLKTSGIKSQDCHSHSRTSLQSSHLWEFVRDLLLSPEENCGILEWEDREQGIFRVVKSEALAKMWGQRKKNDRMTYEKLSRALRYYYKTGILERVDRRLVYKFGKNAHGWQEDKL
# In short: as §1
# ETV3 = biological target: T12, ETV3 (Homo sapiens, UniProt P41162-2 1-143); details: protein: recombinant; tags: N-terminal GST; dsDNA, one strand shown
# T12 sequence: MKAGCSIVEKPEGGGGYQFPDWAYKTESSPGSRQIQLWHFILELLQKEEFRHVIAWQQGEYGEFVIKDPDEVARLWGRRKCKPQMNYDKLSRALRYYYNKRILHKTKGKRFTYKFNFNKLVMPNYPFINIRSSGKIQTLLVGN
# In short: as §1
# ETV6 = ETV6 (Homo sapiens, UniProt P41212 1-452); details: protein: recombinant; tags: N-terminal GST; dsDNA, one strand shown
# Sequence of ETV6 (P41212 whole entry): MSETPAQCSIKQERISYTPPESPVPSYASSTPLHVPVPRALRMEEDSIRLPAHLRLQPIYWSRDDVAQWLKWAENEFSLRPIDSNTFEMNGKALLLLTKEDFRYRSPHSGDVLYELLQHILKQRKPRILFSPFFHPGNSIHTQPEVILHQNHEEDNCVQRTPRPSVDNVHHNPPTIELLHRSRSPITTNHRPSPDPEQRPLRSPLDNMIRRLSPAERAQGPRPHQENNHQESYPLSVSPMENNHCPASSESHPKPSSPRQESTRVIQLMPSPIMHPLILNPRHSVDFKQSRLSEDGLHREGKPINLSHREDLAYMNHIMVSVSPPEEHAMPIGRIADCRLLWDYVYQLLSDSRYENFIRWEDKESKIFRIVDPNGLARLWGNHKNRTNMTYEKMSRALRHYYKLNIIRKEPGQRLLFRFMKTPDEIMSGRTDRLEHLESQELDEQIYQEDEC
# In short: as §1
sequence,measurement,setting,value
ATAACC,binding signal,FEV,"1.22 fold enrichment (6-mer frequency, TF over GST control)"
same,binding signal,ETV5,"1.21 fold enrichment (6-mer frequency, TF over GST control)"
same,binding signal,HSF1,"1.09 fold enrichment (6-mer frequency, TF over GST control)"
same,binding signal,SPIC,"1.05 fold enrichment (6-mer frequency, TF over GST control)"
same,binding signal,ELF4,"1.23 fold enrichment (6-mer frequency, TF over GST control)"
same,binding signal,ELK4,"1.18 fold enrichment (6-mer frequency, TF over GST control)"
same,binding signal,ETV2,"1.05 fold enrichment (6-mer frequency, TF over GST control)"
same,binding signal,ELF3,"1.21 fold enrichment (6-mer frequency, TF over GST control)"
same,binding signal,CRX,"1.27 fold enrichment (6-mer frequency, TF over GST control)"
same,binding signal,ETV1,"1.1 fold enrichment (6-mer frequency, TF over GST control)"
same,binding signal,ERF,"1.08 fold enrichment (6-mer frequency, TF over GST control)"
same,binding signal,ETV3L,"1.18 fold enrichment (6-mer frequency, TF over GST control)"
same,binding signal,ETS2,"1.21 fold enrichment (6-mer frequency, TF over GST control)"
same,binding signal,SPDEF,"1.22 fold enrichment (6-mer frequency, TF over GST control)"
same,binding signal,ETV7,"1.25 fold enrichment (6-mer frequency, TF over GST control)"
same,binding signal,ELF5,"1.16 fold enrichment (6-mer frequency, TF over GST control)"
same,binding signal,ETV3,"1.15 fold enrichment (6-mer frequency, TF over GST control)"
same,binding signal,ETV6,"1.17 fold enrichment (6-mer frequency, TF over GST control)"
